Here are results for 31 compounds from ChEMBL document CHEMBL1961873, “Compounds: GSK PKIS; Assays: Nanosyn kinase panel” (2012).

In general, inhibition refers to the relative decrease from the control value, in per cent.

Several values for one entry are separate records, joined by “and”; a condition that tells them apart may be missing. Equal values may be shown once.

The target in one test is MAP kinase-interacting serine/threonine-protein kinase 1 (Homo sapiens) (UniProt Q9BUB5). The conditions noted are these: at 1 µM.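 Further: each value is an averaged percent inhibition of MKNK1.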
Sequence of MAP kinase-interacting serine/threonine-protein kinase 1 (Homo sapiens) (Q9BUB5 whole entry, looked up): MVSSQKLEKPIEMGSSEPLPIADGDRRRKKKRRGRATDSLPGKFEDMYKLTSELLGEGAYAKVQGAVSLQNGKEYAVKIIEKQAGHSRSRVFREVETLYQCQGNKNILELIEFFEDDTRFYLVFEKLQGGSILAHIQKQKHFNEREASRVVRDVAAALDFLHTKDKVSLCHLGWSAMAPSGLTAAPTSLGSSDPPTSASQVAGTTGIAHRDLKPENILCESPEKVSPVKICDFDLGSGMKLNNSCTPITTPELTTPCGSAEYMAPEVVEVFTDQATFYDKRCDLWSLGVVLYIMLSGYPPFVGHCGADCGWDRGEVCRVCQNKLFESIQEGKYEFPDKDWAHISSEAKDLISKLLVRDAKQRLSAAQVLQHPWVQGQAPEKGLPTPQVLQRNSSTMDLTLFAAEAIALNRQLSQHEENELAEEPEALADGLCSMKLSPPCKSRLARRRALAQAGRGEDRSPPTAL
Take `FC(F)(F)CNc1nccc(-c2cnn3ncccc23)n1`: the inhibition came out at 20.6%.

As for `CCOc1ccc2c(-c3ccnc(Nc4cc(OC)cc(C(F)(F)F)c4)n3)cnn2n1`, the inhibition was found to be 8.47%.

As to `CCS(=O)(=O)c1ccc(OC)c(Nc2ncc(-c3cccc(C(C)=O)c3)o2)c1`, the inhibition amounted to 12.2%.

On to `CS(=O)(=O)CCNCc1ccoc1-c1ccc2ncnc(Nc3ccc(OCc4ccccc4)cc3)c2c1`, for which the inhibition stood at 4.19%.

With `NS(=O)(=O)c1cccc(N/C=C2\C(=O)Nc3ccccc32)c1`, the inhibition turned out to be 4.02%.

Consider `CCn1c(-c2nonc2N)nc2cncc(C(=O)NCCNC)c21`, for which the inhibition was found to be 6.9%.

In the case of `CS(=O)(=O)CCNCc1ccc(-c2ccc3ncnc(Nc4ccc(OCc5cccc(C(F)(F)F)c5)cc4)c3c2)o1`, the inhibition amounted to 6.48%.

On to `COc1cc(N2CCN(C(C)C)CC2)ccc1Nc1nc(Nc2cccc(F)c2C(=O)O)c2cc[nH]c2n1`, for which the inhibition was found to be 5.88%.

As to `O=C(O[C@H]1CN[C@H](C#Cc2cc3ncnc(Nc4ccc5c(cnn5Cc5ccccc5)c4)c3s2)C1)N1CCOCC1`, the inhibition was found to be 9.35%.

In the case of `CS(=O)(=O)Nc1ccc(-c2cc(-c3ccccc3)cc(C(N)=O)c2N)cc1`, the inhibition was determined as 4.03%.

Take `CCS(=O)(=O)c1ccc(OC)c(Nc2ncc(-c3cccc(F)c3)o2)c1`: the inhibition turned out to be 19.5%.

For the compound `O=C1Nc2ccccc2/C1=C1\CCc2cc(O)ccc21`, the inhibition turned out to be 7.84%.

For `Cc1ccc(-c2cc3c(NC(=O)C4CC4)ncnc3o2)cc1`, the inhibition is 6.36%.

With `CS(=O)(=O)Nc1ccc(-c2ccc3c(NC(=O)C4CC4)n[nH]c3c2)cc1`, the inhibition came out at 2.11%.

Regarding `Cn1c(-c2nonc2N)nc2cnccc21`, the inhibition was 7.55%.

Consider `COc1cccc(-n2ncc3c(N/N=C/c4ccc(C(=O)NCCN(C)C)cc4)ncnc32)c1`, for which the inhibition is 72.9%.

In the case of `O=C(Nc1n[nH]c2nnc(-c3cccnc3)cc12)C1CC1`, the inhibition was -0.29%.

For the compound `COC(=O)Nc1nc2ccc(Oc3ccc(NC(=O)Nc4cc(C(F)(F)F)ccc4F)cc3)cc2s1`, the inhibition is 15.7%.

For the compound `NC(=O)c1ccc2c(-c3ccnc(NCCCO)n3)c(-c3ccc(F)cc3)nn2c1`, the inhibition came out at 13.4%.

`NS(=O)(=O)c1ccc(N/N=C2\C(=O)Nc3ccc(C(=O)NCc4ccncc4)cc32)cc1`: the inhibition was 10.9%.

As for `CNC(=O)c1ncccc1Nc1nc(Nc2cc3c(cc2OC)CCCN3C(=O)CN(C)C)nc2[nH]ccc12`, the inhibition worked out at 3.28%.

As to `COc1ccccc1-c1cc(/C=C2\C(=O)Nc3ncc(Br)cc32)cc(Br)c1O`, the inhibition is 11.7%.

On to `CN(C)CCNC(=O)Nc1ccc(N(C)c2ccnc(Nc3ccc(CS(C)(=O)=O)cc3)n2)cc1`, for which the inhibition was found to be 3.79%.

As for `CS(=O)(=O)CCNCc1ccc(-c2ccc3ncnc(Nc4ccc(OCc5ccccc5)cc4)c3c2)o1`, the inhibition was 6.82%.

Take `COC(=O)Nc1nc2cc(Oc3ccc(NC(=O)Nc4ccccc4)cc3)ccc2[nH]1`: the inhibition worked out at 6.54%.

Regarding `O=C(O[C@H]1CN[C@H](C#Cc2cc3ncnc(Nc4ccc(OCc5cccc(F)c5)c(Cl)c4)c3s2)C1)N1CCOCC1`, the inhibition was 11.4%.

As to `CCCNc1cccc(-n2ncc3c(N/N=C/c4ccncc4)ncnc32)c1`, the inhibition was determined as 69.1%.

In the case of `CC1=C(C(=O)Nc2ccc3[nH]nc(C)c3c2)C(c2ccc(C(F)(F)F)cc2)CC(=O)N1` (configuration not stated), the inhibition came out at 6.23%.

As to `CN1CCC(C(=O)Nc2n[nH]c3nc(-c4ccc(O)cc4)c(Br)cc23)CC1`, the inhibition was 77.6% and 84.9%.

For `Cc1cc(O)cc(C)c1/C=C/c1cncc(C(=O)OC(C)(C)C)c1`, the inhibition is 16.7%.

On to `CN1CCN(Cc2ccc(-c3cc4ncnc(Nc5ccc(OCc6cccc(F)c6)c(Cl)c5)c4s3)o2)CC1`, for which the inhibition is 18.6% and 22%.

For another test, the target named is MAP kinase-interacting serine/threonine-protein kinase 2 (Homo sapiens) (UniProt Q9HBH9). The conditions noted are these: at 0.1 µM.
Sequence of MAP kinase-interacting serine/threonine-protein kinase 2 (Homo sapiens) (Q9HBH9 whole entry, looked up): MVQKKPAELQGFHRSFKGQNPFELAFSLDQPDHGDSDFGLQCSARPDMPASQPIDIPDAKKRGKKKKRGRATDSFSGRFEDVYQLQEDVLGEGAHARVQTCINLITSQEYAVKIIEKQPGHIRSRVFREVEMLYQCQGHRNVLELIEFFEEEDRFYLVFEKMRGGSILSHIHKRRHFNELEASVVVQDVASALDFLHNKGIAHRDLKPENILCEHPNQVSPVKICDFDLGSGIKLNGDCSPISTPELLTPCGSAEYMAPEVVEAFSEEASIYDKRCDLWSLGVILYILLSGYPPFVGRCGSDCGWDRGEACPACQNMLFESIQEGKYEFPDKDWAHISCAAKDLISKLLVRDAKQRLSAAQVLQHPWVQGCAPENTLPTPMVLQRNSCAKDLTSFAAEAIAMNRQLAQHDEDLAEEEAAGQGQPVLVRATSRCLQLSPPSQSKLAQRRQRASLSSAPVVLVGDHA
For `FC(F)(F)CNc1nccc(-c2cnn3ncccc23)n1`, the inhibition was 2.55%.

As for `CCOc1ccc2c(-c3ccnc(Nc4cc(OC)cc(C(F)(F)F)c4)n3)cnn2n1`, the inhibition was 2.3%.

For `CCS(=O)(=O)c1ccc(OC)c(Nc2ncc(-c3cccc(C(C)=O)c3)o2)c1`, the inhibition is 2.96%.

As for `CS(=O)(=O)CCNCc1ccoc1-c1ccc2ncnc(Nc3ccc(OCc4ccccc4)cc3)c2c1`, the inhibition is 0.34%.

With `NS(=O)(=O)c1cccc(N/C=C2\C(=O)Nc3ccccc32)c1`, the inhibition amounted to 1.04%.

`CCn1c(-c2nonc2N)nc2cncc(C(=O)NCCNC)c21`: the inhibition worked out at 0.78%.

For the compound `CS(=O)(=O)CCNCc1ccc(-c2ccc3ncnc(Nc4ccc(OCc5cccc(C(F)(F)F)c5)cc4)c3c2)o1`, the inhibition came out at 0.53%.

With `COc1cc(N2CCN(C(C)C)CC2)ccc1Nc1nc(Nc2cccc(F)c2C(=O)O)c2cc[nH]c2n1`, the inhibition was determined as 1.57%.

In the case of `O=C(O[C@H]1CN[C@H](C#Cc2cc3ncnc(Nc4ccc5c(cnn5Cc5ccccc5)c4)c3s2)C1)N1CCOCC1`, the inhibition is 0.04%.

For `CS(=O)(=O)Nc1ccc(-c2cc(-c3ccccc3)cc(C(N)=O)c2N)cc1`, the inhibition is -0.47%.

As to `CCS(=O)(=O)c1ccc(OC)c(Nc2ncc(-c3cccc(F)c3)o2)c1`, the inhibition was found to be 1.15%.

Consider `O=C1Nc2ccccc2/C1=C1\CCc2cc(O)ccc21`, for which the inhibition came to 2.73%.

As for `Cc1ccc(-c2cc3c(NC(=O)C4CC4)ncnc3o2)cc1`, the inhibition amounted to 1.94%.

Take `CS(=O)(=O)Nc1ccc(-c2ccc3c(NC(=O)C4CC4)n[nH]c3c2)cc1`: the inhibition worked out at 1.69%.

For the compound `Cn1c(-c2nonc2N)nc2cnccc21`, the inhibition was found to be 2.67%.

Turning to `COc1cccc(-n2ncc3c(N/N=C/c4ccc(C(=O)NCCN(C)C)cc4)ncnc32)c1`, the inhibition came to 28.7%.

For the compound `O=C(Nc1n[nH]c2nnc(-c3cccnc3)cc12)C1CC1`, the inhibition is 0.77%.

Take `COC(=O)Nc1nc2ccc(Oc3ccc(NC(=O)Nc4cc(C(F)(F)F)ccc4F)cc3)cc2s1`: the inhibition is 2.41%.

As to `NC(=O)c1ccc2c(-c3ccnc(NCCCO)n3)c(-c3ccc(F)cc3)nn2c1`, the inhibition stood at 3.16%.

With `NS(=O)(=O)c1ccc(N/N=C2\C(=O)Nc3ccc(C(=O)NCc4ccncc4)cc32)cc1`, the inhibition worked out at 1.66%.

Turning to `CNC(=O)c1ncccc1Nc1nc(Nc2cc3c(cc2OC)CCCN3C(=O)CN(C)C)nc2[nH]ccc12`, the inhibition came to 1.22%.

Turning to `COc1ccccc1-c1cc(/C=C2\C(=O)Nc3ncc(Br)cc32)cc(Br)c1O`, the inhibition came to 7.61%.

For the compound `CN(C)CCNC(=O)Nc1ccc(N(C)c2ccnc(Nc3ccc(CS(C)(=O)=O)cc3)n2)cc1`, the inhibition came out at 0.95%.

As for `CS(=O)(=O)CCNCc1ccc(-c2ccc3ncnc(Nc4ccc(OCc5ccccc5)cc4)c3c2)o1`, the inhibition is 3.2%.

On to `COC(=O)Nc1nc2cc(Oc3ccc(NC(=O)Nc4ccccc4)cc3)ccc2[nH]1`, for which the inhibition stood at 1.92%.

With `O=C(O[C@H]1CN[C@H](C#Cc2cc3ncnc(Nc4ccc(OCc5cccc(F)c5)c(Cl)c4)c3s2)C1)N1CCOCC1`, the inhibition stood at 5.13%.

As for `CCCNc1cccc(-n2ncc3c(N/N=C/c4ccncc4)ncnc32)c1`, the inhibition worked out at 37.6%.

`CC1=C(C(=O)Nc2ccc3[nH]nc(C)c3c2)C(c2ccc(C(F)(F)F)cc2)CC(=O)N1` (configuration not stated): the inhibition came to 1.45%.

As to `CN1CCC(C(=O)Nc2n[nH]c3nc(-c4ccc(O)cc4)c(Br)cc23)CC1`, the inhibition was 6.5% and 5.49%.

Regarding `Cc1cc(O)cc(C)c1/C=C/c1cncc(C(=O)OC(C)(C)C)c1`, the inhibition came to 1.84%.

For the compound `CN1CCN(Cc2ccc(-c3cc4ncnc(Nc5ccc(OCc6cccc(F)c6)c(Cl)c5)c4s3)o2)CC1`, the inhibition was -0.2% and 3.49%.
